# Assay results taken from PubChem BioAssay AID2451 (National Center for Advancing Translational Sciences (NCATS), 2010).
# In all, about 290,000 compounds went through this assay and about 2,100 (0.72%) were called active. Entries that show only a call come without a potency. Another 4% or so got no clear call; they are omitted. Calls follow the shape of the dose curve; as a rule, active = well fitted inhibition curve with a large enough effect; inconclusive = small, poorly fitted or top-dose-only effect, or effect the other way; inactive = flat fitted curve, though single readings scatter. Only a selection was taken, and actives are over-represented in it overall.
# Target: Fructose-bisphosphate aldolase (Giardia intestinalis (strain ATCC 50803 / WB clone C6)) (UniProt A8B2U2)
# Sequence (A8B2U2 whole entry, looked up): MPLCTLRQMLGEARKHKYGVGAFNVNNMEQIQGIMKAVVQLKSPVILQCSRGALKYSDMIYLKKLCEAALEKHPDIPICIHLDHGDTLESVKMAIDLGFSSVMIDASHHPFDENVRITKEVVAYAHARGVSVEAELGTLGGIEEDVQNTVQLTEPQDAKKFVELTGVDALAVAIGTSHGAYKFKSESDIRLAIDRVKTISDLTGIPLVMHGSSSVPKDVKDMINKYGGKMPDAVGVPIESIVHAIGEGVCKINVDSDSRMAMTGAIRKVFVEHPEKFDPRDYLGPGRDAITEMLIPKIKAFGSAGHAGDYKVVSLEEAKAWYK
# Assay: qHTS Assay for Inhibitors of Fructose-1,6-bisphosphate Aldolase from Giardia Lamblia; also: nearly all actives have a fitted effect of over 55% in size
# Settings: purified Giardia FBPA; series mostly up to 59.6 µM
# How it was run: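 Giardia FBPA (40 nM reagent) was preincubated 10 min at RT with compound (up to 57.5 uM final), then substrate plus GAPDH/TPI/NAD/arsenate coupling system with diaphorase/resazurin was added; resorufin fluorescence (525/598 nm) was read after 20 min.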
# Potency is read from the fitted curve at half-maximal effect.
row,SMILES,Potency
1,Cc1nnc(SCC(=O)NC2CCCC2)s1,inactive
2,COc1ccc(C2Oc3c(I)c(OC)cc(OC)c3CC2O)cc1OC (configuration not stated),inactive
3,O=C(NC(=S)Nc1ncccn1)c1ccccc1Br,3.98 µM (active)
4,Cc1ccccc1NC(=O)C1CCN(C(=O)NC2CCCCC2)CC1,inactive
5,COc1cc(NC(=O)NCC2CCN(Cc3ccc(C)cc3)CC2)cc(OC)c1OC,inactive
6,COc1ccccc1-c1nnc(NC(=O)c2ccc3ncsc3c2)o1,inactive
7,Cc1ccc(CC2CC(=O)N(c3nc(C)cc(C)n3)C2=O)cc1 (configuration not stated),inactive
8,CN=C1S/C(=C\c2ccc(Sc3ccc(Cl)cc3)o2)C(=O)N1C,inactive
9,O=C(c1ccccc1)N1CCN(C(=O)c2cc3nc(-c4ccccc4)cc(C(F)(F)F)n3n2)CC1,inactive
10,CCN(CC(=O)Nc1ccc(Cl)c(S(=O)(=O)N(C)C)c1)Cc1nc2ccccc2c(=O)[nH]1,inactive
11,COc1cc(C(=S)N2CCOCC2)cc(OC)c1OC(=O)c1ccc([N+](=O)[O-])cc1[N+](=O)[O-],inactive
12,Cc1ccc(N(Cc2cc(=O)[nH]c3ccccc23)C(=O)CCl)cc1,inactive
13,COCn1c(C(O)c2ccccc2)cc2ccccc21 (configuration not stated),inactive
14,CCOC(=O)C1(Cc2cccc(OC)c2)CCCN(C(=O)CCSC)C1 (configuration not stated),inactive
15,O=S(=O)(Nc1ccc2nc(-c3ccco3)[nH]c2c1)c1ccccc1,19.9 µM (active)
16,O=C(O)C(c1ccccc1)N1C(=O)/C(=C\c2ccc(-c3cccc(Cl)c3)o2)SC1=S (configuration not stated),inactive
17,Cc1nc(-c2ccc(Cl)cc2)sc1C(=O)NN,inactive
18,CCCNC(=O)c1ccc(N2CCC3(CC2)CC(c2ccc(Cl)cc2)=NO3)c([N+](=O)[O-])c1,inactive
19,Cc1cccc(-n2c(O)c(C=Nc3ccccc3N)c(=O)[nH]c2=O)c1,inactive
20,CC(=O)N[C@@H](C)C(=O)N1CCC(n2nccc2NC(=O)CCCc2ccccc2)CC1,inactive
21,CCNC(=O)N1CCCC(C(=O)c2ccc(-c3ccccc3)cc2)C1 (configuration not stated),inactive
22,CCN(CC(=O)Nc1ccc(S(=O)(=O)N2CCCC2)cc1)CC(=O)Nc1cccc(OC)c1,5 µM (active)

row,SMILES,Potency
1,CSc1ccccc1NC(=O)c1ccc2c(c1)CCN2S(C)(=O)=O,inactive
2,Cc1cc(S(=O)(=O)c2cc3ccc(O)c(C)c3oc2=O)ccc1F,inactive
3,O=C(NC(=S)Nc1ccc(Cl)cc1Cl)C1CC1,inactive
4,CN(C)CCOc1ccc(Cl)cc1C(C)(C)C,14.1 µM (active)
5,Cn1nccc1C(=O)N1CCCC(C(=O)c2ccc(Oc3ccccc3)cc2)C1 (configuration not stated),inactive
6,CCN(CC(=O)Nc1cccc(S(N)(=O)=O)c1)Cc1nc2ccccc2c(=O)[nH]1,inactive
7,CC(=O)NC1CCN(CC(=O)Nc2nccs2)CC1,10 µM (active)
8,CC(NC(=O)Cn1cc(C(F)(F)F)cc(Cl)c1=O)c1ccccc1 (configuration not stated),inactive
9,Cc1nnc(SCC2=C(C(=O)O)N3C(=O)C(NC(=O)Cn4nc(C)c(Cl)c4C)C3SC2)s1 (configuration not stated),22.3 µM (active)
10,CCCCC(=O)N/N=C/c1c(O)n(-c2ccccc2)c(=O)[nH]c1=O,8.89 µM (active)
11,COc1ccc(S(=O)(=O)NCCc2c[nH]c3ccccc23)cc1OC,inactive
12,OCCN1CCN(C(=S)c2ccc(-c3ccccc3)cc2)CC1,11.2 µM (active)
13,CSc1ccc(S(=O)(=O)N2CCC(C(=O)NCCc3ccccc3)CC2)cc1,inactive
14,C=CCNC(=S)/N=c1/ccccn1Cc1ccccc1,14.1 µM (active)
15,Cc1cc(NC(=O)CCN2CCN(Cc3ccccc3)CC2)ccc1Br,inactive
16,COc1ccc(NC(=O)c2nc(-n3nc(C)cc3C)ccc2Cl)cc1Cl,inactive
17,O=C(c1ccccc1)N1N=C(c2ccccc2O)CC1c1ccc(Br)cc1 (configuration not stated),inactive
18,Cc1cc(C(=O)N/N=C/c2ccc(N3CCOCC3)cc2)c(C)o1,inactive
19,CCc1ccc2c(c1)C1(NN=C(c3ccccc3)S1)C(=O)N2 (configuration not stated),15.8 µM (active)
20,O=C(NC(c1ccccc1)c1ccccc1)N1CCN(CCO)CC1,inactive
21,Cc1ccc(NC2(C#N)C(=O)Nc3ccccc32)cc1 (configuration not stated),inactive
22,Cc1ccc(SCCSc2ncccn2)cc1,inactive

row,SMILES,Potency
1,Fc1ccc(-c2ccc(NCCN3CCOCC3)nn2)cc1,inactive
2,CC1C(=O)N(Cc2ccccc2)c2ccccc2N1C(=O)c1ccccc1 (configuration not stated),inactive
3,N#CC1=C(N)Oc2[nH]c(=S)[nH]c(=O)c2C12C(=O)Nc1ccccc12 (configuration not stated),6.29 µM (active)
4,CCCc1nc2ccccc2c(=O)n1NC(=O)c1c(O)c2ccccc2[nH]c1=O,inactive
5,CNC(=O)C(=O)N/N=C/c1ccccn1,inactive
6,O=C(COC(=O)Cc1ccc(F)cc1)Nc1cc(S(=O)(=O)N2CCOCC2)ccc1N1CCCC1,inactive
7,COCCCNCCOCCOc1ccc(Cl)cc1Br,inactive
8,CN1CCN(S(=O)(=O)c2ccc(NC(=S)NC(=O)C3CC3)cc2)CC1,inactive
9,C/C(=N\NC(N)=S)c1cccnc1,15.8 µM (active)
10,CCCCOC(=O)Nc1nnc(CC(=O)NCc2ccccc2)s1,inactive
11,COc1ccccc1C1C(C(N)=O)=C(C)Nc2nc(CCCO)nn21 (configuration not stated),inactive
12,CCS(=O)(=O)Nc1ccc(C(=O)NCCSc2ccccc2)cc1,inactive
13,Cc1nc(N2CCOCC2)sc1C(=O)NN,12.6 µM (active)
14,Cc1cc(=O)[nH]c(SCC(=O)Nc2ccc(Br)cc2)n1,inactive
15,COC(=O)N1CCC2(CCCN(Cc3ccccc3OC)C2)CC1,inactive
16,CC(=O)c1ccc(N2CCN(S(=O)(=O)c3ccc4c(c3)CC(=O)N4C)CC2)cc1,inactive
17,Cn1c(SCC(=O)N/N=C/c2ccc(O)c(O)c2)nc2ccccc21,inactive
18,Cc1cc(C)n(-c2ccc3nncn3n2)n1,inactive
19,Cc1cccc(NC(=O)CSc2nc3[nH]ncc3c(=O)[nH]2)c1,inactive
20,COc1ccccc1CN1CC2(CCN(S(=O)(=O)c3ccccc3)CC2)C1,inactive
21,Cn1c(CCN2CCCC2)nc2cc(NS(=O)(=O)c3ccccc3)ccc21,inactive
22,COc1ccccc1CN1CCN(C(=O)Cc2ccccc2)CC1,17.8 µM (active)

row,SMILES,Potency
1,COc1ccc(CNC(=O)c2cc(=O)c3c(C)cc(C)cc3o2)cc1,inactive
2,COc1ccccc1NC(=O)N1C[C@@H]2C[C@@H](C1)c1cccc(=O)n1C2,inactive
3,CCOc1cccc(NC(=O)C2CCCN(S(=O)(=O)c3ccc(OC)cc3)C2)c1 (configuration not stated),inactive
4,O=C(CN1CCN(Cc2ccccc2)CC1)Nc1ccc(F)c(F)c1,20 µM (active)
5,O=S(=O)(Nc1ccc2cn[nH]c2c1)c1ccccc1,inactive
6,Cc1ccc(NS(=O)(=O)c2ccc3c(c2)oc(=O)n3C)c(C)c1,inactive
7,CNC(=S)NNC(=O)c1cccn(Cc2ccccc2)c1=O,inactive
8,c1ccc2c(c1)CCc1snnc1-2,inactive
9,CN(Cc1ccccc1)C(=O)c1cccc(C(=O)N(C)Cc2ccccc2)c1,inactive
10,CS(=O)(=O)N1CCN(C(=O)Cc2ccccc2)CC1,inactive
11,COc1ccccc1CC(=O)Nc1ccc(S(=O)(=O)N2CCCC2)cc1,inactive
12,Cc1ccccc1C(=O)N1CCC(C(=O)Oc2ccc(C#N)cc2)CC1,inactive
13,COc1ccc(CNC(=O)c2ccc(Br)s2)cc1OC,inactive
14,O=C(CCCC(=O)N1CCN(c2cccc(Cl)c2)CC1)c1ccccc1,inactive
15,O=C(NCCCc1ccccc1)c1cc(COc2c(F)cccc2F)on1,inactive
16,CC(=O)Nc1cccc(Nc2nc(-c3cccs3)nc3ccccc23)c1,inactive
17,COc1cc(CN2CC(C)CC(C)C2)cc([N+](=O)[O-])c1O (configuration not stated),inactive
18,CCCc1nc2ccccc2c(=O)n1/N=C/c1ccc(O)c(O)c1,2.51 µM (active)
19,COc1ccc(NC(=O)c2cc(-c3cc(OC)c(OC)c(OC)c3)nc3ccccc23)c(OC)c1,inactive
20,Cn1c(CCCOc2ccc(Cl)cc2Cl)n[nH]c1=S,inactive
21,COC(=O)C1=CN(c2ccc(F)c(F)c2)C=C(C(=O)OC)C1c1ccc([N+](=O)[O-])cc1,inactive
22,O=C(NCc1ccccn1)c1cc(Br)ccc1Cl,inactive

row,SMILES,Potency
1,O=C(Nc1cccc2ncccc12)C(Cl)(Cl)Cl,inactive
2,Cc1cc(C)n(-c2ccc(Cl)c(C(=O)O)n2)n1,15.8 µM (active)
3,CCN(CC(=O)NC(=O)NCc1ccccc1)Cc1nc2ccccc2c(=O)[nH]1,17.7 µM (active)
4,Cn1c(=O)n(C)c2cc(S(=O)(=O)Nc3ccc(F)cc3)ccc21,inactive
5,O=S(=O)(c1ccc(NC(=S)NN=C(C2CC2)C2CC2)cc1)N1CCOCC1,7.06 µM (active)
6,COc1ccc(NC(=O)C(CC(C)C)NC(=O)C2CCC(C)CC2)cc1 (configuration not stated),inactive
7,O=c1nc(N/N=C/c2ccco2)cn[nH]1,17.7 µM (active)
8,O=C(Nc1ccccc1)/C(=C\c1ccco1)NC(=O)c1ccco1,inactive
9,COc1ccc(CNC(=O)[C@H](Cc2c[nH]c3ccccc23)NC(C)=O)cc1OC,inactive
10,COc1ccc(-c2ccc(C3C4C=CCCC4(C)C(=O)N3Cc3ccccc3)c(F)c2)cc1OC (configuration not stated),inactive
11,CCN1CCN(C(=O)C2CCCN(S(=O)(=O)c3ccc(OC)c(OC)c3)C2)CC1 (configuration not stated),inactive
12,CC(C)NC(=O)C(=O)N/N=C/c1ccco1,inactive
13,CCOc1ccc(N(CC(=O)NCCc2ccc(F)cc2)S(=O)(=O)c2ccccc2)cc1,inactive
14,CC(C)CCNC(=O)c1ccc2c(Cl)c3c(nc2c1)CCC3,inactive
15,COc1ccc(CNCCc2c[nH]c3ccccc23)cc1OC,17.8 µM (active)
16,Cc1cc(C)cc(NC(=O)C2CCN(c3nc(C)cc(C)n3)CC2)c1,inactive
17,COc1cc(NC(=O)C2=CC(c3ccc(C)cc3)=NS(=O)(=O)N2C)cc(OC)c1OC,inactive
18,CCc1ccc(NC(=O)C(=O)NNC(=O)c2cccs2)cc1,inactive
19,COc1ccccc1CCNS(=O)(=O)c1cn(C)nc1C,inactive
